Laboratory results from the supplement of paper PMC9694430.

How the values were obtained:
Test in all cases: thermal shift delta Tm vs DMSO control; higher = stronger stabilization (binding)
Conditions in all cases: 12.5 µM; protein concentration 2 µM
LOC_OS01G01410-cb001 = test system: LOC_OS01G01410-cb001
How it was run: (§1)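 Heating from 25°C to 95°C at 0.05°C/s, fluorescence was recorded for 19.5 μl wells of 2 μM E. coli-expressed, purified rice kinase domain in 100 mM potassium phosphate pH 7.5, 150 mM NaCl, 10% glycerol and 5 × SYPRO Orange with compound in DMSO. Boltzmann fits gave melting temperatures for this differential scanning fluorimetry assay. The shift reported is the mean of three replicates against the DMSO-only protein.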

LOC_OS01G02750-cb003 = test system: LOC_OS01G02750-cb003
How it was run: as §1

LOC_OS01G10900-cb004 = test system: LOC_OS01G10900-cb004
How it was run: as §1

LOC_OS01G13800-cb001 = test system: LOC_OS01G13800-cb001
How it was run: as §1

LOC_OS01G14860-cb001 = test system: LOC_OS01G14860-cb001
How it was run: as §1

LOC_OS01G21960-cb002 = test system: LOC_OS01G21960-cb002
How it was run: as §1

LOC_OS01G39600-cb002 = test system: LOC_OS01G39600-cb002
How it was run: as §1

LOC_OS01G48390-cb002 = test system: LOC_OS01G48390-cb002
How it was run: as §1

LOC_OS01G51400-cb002 = test system: LOC_OS01G51400-cb002
How it was run: as §1

LOC_OS01G52050-cb004 = test system: T1, LOC_OS01G52050-cb004
T1 sequence (whole entry): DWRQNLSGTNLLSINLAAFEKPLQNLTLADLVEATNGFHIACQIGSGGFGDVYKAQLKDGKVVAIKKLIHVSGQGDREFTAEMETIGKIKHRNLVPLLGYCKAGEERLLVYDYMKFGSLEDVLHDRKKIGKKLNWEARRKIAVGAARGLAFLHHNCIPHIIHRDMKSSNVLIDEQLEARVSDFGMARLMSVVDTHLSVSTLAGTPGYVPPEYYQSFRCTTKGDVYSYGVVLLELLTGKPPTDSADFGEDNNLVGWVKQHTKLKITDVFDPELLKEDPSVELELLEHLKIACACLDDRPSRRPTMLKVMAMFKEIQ
How it was run: as §1

LOC_OS01G57100-cb003 = test system: LOC_OS01G57100-cb003
How it was run: as §1

LOC_OS01G60330-cb001 = test system: LOC_OS01G60330-cb001
How it was run: as §1

LOC_OS01G60700-cb002 = test system: LOC_OS01G60700-cb002
How it was run: as §1

LOC_OS01G63280-cb003 = test system: LOC_OS01G63280-cb003
How it was run: as §1

LOC_OS01G67340-cb003 = test system: LOC_OS01G67340-cb003
How it was run: as §1

LOC_OS01G70970-cb002 = test system: LOC_OS01G70970-cb002
How it was run: as §1

LOC_OS02G07810-cb001 = test system: LOC_OS02G07810-cb001
How it was run: as §1

LOC_OS02G08530-cb003 = test system: LOC_OS02G08530-cb003
How it was run: as §1

LOC_OS02G14120-cb001 = test system: LOC_OS02G14120-cb001
How it was run: as §1

LOC_OS02G17970-cb001 = test system: LOC_OS02G17970-cb001
How it was run: as §1
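Note: purified Escherichia coli-expressed rice kinase domain construct.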

| Structure (SMILES) | thermal shift delta Tm (LOC_OS01G01410-cb001) [°C] | thermal shift delta Tm (LOC_OS01G02750-cb003) [°C] | thermal shift delta Tm (LOC_OS01G10900-cb004) [°C] | thermal shift delta Tm (LOC_OS01G13800-cb001) [°C] | thermal shift delta Tm (LOC_OS01G14860-cb001) [°C] | thermal shift delta Tm (LOC_OS01G21960-cb002) [°C] | thermal shift delta Tm (LOC_OS01G39600-cb002) [°C] | thermal shift delta Tm (LOC_OS01G48390-cb002) [°C] | thermal shift delta Tm (LOC_OS01G51400-cb002) [°C] | thermal shift delta Tm (LOC_OS01G52050-cb004) [°C] | thermal shift delta Tm (LOC_OS01G57100-cb003) [°C] | thermal shift delta Tm (LOC_OS01G60330-cb001) [°C] | thermal shift delta Tm (LOC_OS01G60700-cb002) [°C] | thermal shift delta Tm (LOC_OS01G63280-cb003) [°C] | thermal shift delta Tm (LOC_OS01G67340-cb003) [°C] | thermal shift delta Tm (LOC_OS01G70970-cb002) [°C] | thermal shift delta Tm (LOC_OS02G07810-cb001) [°C] | thermal shift delta Tm (LOC_OS02G08530-cb003) [°C] | thermal shift delta Tm (LOC_OS02G14120-cb001) [°C] | thermal shift delta Tm (LOC_OS02G17970-cb001) [°C] |
| --- | --- | --- | --- | --- | --- | --- | --- | --- | --- | --- | --- | --- | --- | --- | --- | --- | --- | --- | --- | --- |
| COc1cc(OC)cc(-c2cc3cnc(N)nc3nc2NC(=O)NC(C)(C)C)c1 | 0.51 | 1.48 | 0.1 | 0.07 | 0.48 | 0.33 | -0.76 | 0.85 | 0.05 | 1.75 | 1.18 | 0.3 | 0.16 | 0.24 | -0.11 | 0.35 | -0.88 | 0.52 | 0.72 | -0.49 |
| CNC(=O)c1ccc(C)c(-n2c(C)cc(OCc3ccc(F)cc3F)c(Br)c2=O)c1 | -0.05 | 0.1 | 0.26 | 0.31 | -0.06 | 0.34 | -0.13 | 0.65 | 0.44 | 0.41 | 2.4 | 0.78 | 1.45 | 0.3 | -0.29 | 0.12 | 1.25 | 0.96 | 0.27 | 0.83 |
| CN(C)C[C@@H]1CCn2cc(c3ccccc32)C2=C(C(=O)NC2=O)c2cn(c3ccccc23)CCO1 | 1.3 | 0.71 | 0.95 | 1.16 | 2.41 | 2.83 | 2.85 | 0.62 | -0.02 | -0.62 | 2.1 | 0.51 | 2.42 | 0.43 | 0.03 | 0.53 | 0.54 | 1.19 | 2.29 | 1.69 |
| CCc1cc(Nc2nccc(-c3c(-c4ccc(OC)c(C(=O)Nc5c(F)cccc5F)c4)nc4ccccn34)n2)c(OC)cc1N1CCC(N2CCN(S(C)(=O)=O)CC2)CC1 | 1.23 | -0.77 | 0.34 | 0.56 | 0.33 | 1.05 | 1.04 | 0.41 | 0.3 | 0.04 | 1.35 | 0.65 | 1.19 | 0.43 | 0.06 | 0.26 | 0.77 | 0.82 | 0.04 | 0.47 |
| COc1cc(OC)c(C=C2C(=O)Nc3ccccc32)c(OC)c1 | 0.16 | 0.24 | 1.24 | 0.46 | 0.32 | 0.88 | 0.01 | 0.22 | 0.14 | -0.14 | 1.44 | 0.76 | 0.97 | -0.13 | 0.36 | 0.32 | 0.32 | 0.7 | 0.94 | 0.65 |
| CN1CCN(c2ccc3nc(-c4c(N)c5c(F)cccc5[nH]c4=O)[nH]c3c2)CC1 [Dovitinib (TKI-258) Dilactic Acid] | 5.85 | 2.07 | 4.46 | -0.49 | 1.65 | 3.5 | 4.66 | 3.4 | 0.79 | 6.33 | 1.5 | 13.5 | 1.33 | 1.22 | 6.31 | 7.56 | 1.75 | 4.53 | 6.88 | 0.5 |
| CC(C)(C)NS(=O)(=O)c1cncc(-c2cc(F)c3nc(N)nn3c2)c1 | 0.2 | 0.93 | 0.04 | 0.1 | 0.32 | 0.56 | 0.65 | 0.32 | 0.36 | 0.57 | 1.55 | 0.87 | 1.82 | 0.83 | 0.93 | 0.9 | 1.06 | 0.86 | -0.33 | 2.29 |
| Cn1c2ccccc2c2c3c(c4c5ccccc5n(CCC#N)c4c21)CNC3=O | 2.6 | 2.74 | 0.09 | 1.15 | 4.78 | 2.78 | 3.54 | 1.96 | 0.8 | 3.9 | 2.09 | 2.57 | -1.36 | 1.14 | 4.81 | 3.29 | 2.07 | 5.99 | 9.45 | 3.31 |
| CC(C)NC(=O)C1CCC(n2c(NC(=O)c3ccc(F)cc3)nc3ccc(CN4CCC(C(C)(C)O)CC4)cc32)CC1 (stereo not given) [Belizatinib (TSR-011)] | 0.68 | 3.65 | 1.75 | -0.36 | 0.58 | 1.84 | 2.02 | 2.61 | 0.56 | 4.45 | 0.68 | 1.95 | 0.11 | 0.25 | 2.85 | 6.79 | -0.66 | 5.19 | 4.13 | -0.03 |
| Nc1[nH]nc2nnc(-c3c(-c4ccccc4)nn4ccccc34)cc12 | 0.52 | 0.34 | 0.36 | 0.24 | 1.87 | 0.45 | -0.05 | 0.56 | 0.19 | 0.56 | 1.13 | 1.24 | 0.92 | 0.4 | 0.72 | 0.68 | -0.25 | 2.11 | 0.36 | 0.87 |
| N#CCNC(=O)c1ccc(-c2ccnc(Nc3ccc(N4CCOCC4)cc3)n2)cc1 [Momelotinib (CYT387)] | 2.55 | 0.08 | 1.02 | 0.1 | 5.59 | 2.72 | 2.38 | 0.91 | 0.13 | 3.27 | 1.85 | 6.73 | 1.01 | 0.32 | 1.56 | 0.41 | 0.78 | 1.72 | 9.13 | 0.53 |
| Cc1ccc(Nc2nccc(N(C)c3ccc4c(C)n(C)nc4c3)n2)cc1S(N)(=O)=O | 2.81 | 0.47 | 1.7 | 0.62 | 1.21 | 1.29 | 1.56 | 4.66 | 0.3 | 0.89 | 0.87 | 4.66 | 1.25 | 0.81 | 0.74 | 0.44 | 1.5 | 1.68 | 3.21 | 0.47 |
